Screens (PubChem BioAssay)
Hits are enriched below; roughly 2.4% of the tested compounds scored in any of these assays.
D2 ag-1 – agonists of human D2 dopamine receptor; 340,000 tested, 0.53% active; AID 485358; P14416; activation, % at 2 µM; HEK293 T-REx D2 cells, calcium flux agonist mode;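 active = activation over 3 SD above normal in the single-dose calcium agonist read, cut at about 30% in these data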; also: 0% is about no effect
Target sequence (P14416 whole entry, looked up): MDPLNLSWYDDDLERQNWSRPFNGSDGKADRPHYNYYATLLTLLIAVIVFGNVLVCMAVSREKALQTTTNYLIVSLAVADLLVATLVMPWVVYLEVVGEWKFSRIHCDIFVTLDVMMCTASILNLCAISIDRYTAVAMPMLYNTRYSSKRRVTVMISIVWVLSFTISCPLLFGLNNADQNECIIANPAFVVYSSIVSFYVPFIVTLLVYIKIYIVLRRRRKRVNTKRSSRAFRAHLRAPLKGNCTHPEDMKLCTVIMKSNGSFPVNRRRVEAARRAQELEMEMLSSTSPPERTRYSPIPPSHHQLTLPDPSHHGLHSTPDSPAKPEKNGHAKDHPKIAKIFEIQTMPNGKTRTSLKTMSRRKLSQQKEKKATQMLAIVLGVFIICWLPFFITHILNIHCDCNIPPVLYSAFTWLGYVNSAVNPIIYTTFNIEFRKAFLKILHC
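Agonism scored from kinetic calcium signal (1 read/sec, 180 s) following compound pin transfer, after a 10 s baseline. Cells: HEK293 Trex line expressing inducible D2 receptor coupled to calcium, dye-loaded after overnight culture at 30 C.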
D2 antagonist – antagonists of human D2 dopamine receptor | P14416 | HEK293 TREx D2 cells, calcium flux, dopamine EC80 | inhibition, % at 10 µM | 340,000 tested, 2% active; in the data active = inhibition above about 30%; inactive = below that, where a call was filed; also: 0% is about no effect
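Cells plated overnight at 30 C with tetracycline; no-wash calcium dye, 30–90 min RT; 10 s baseline; compound pinned; 180 s read; EC80 dopamine added; another 180 s read.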
D2 ag-2 – activates the human D2 dopamine receptor; P14416; DiscoveRx PathHunter D2 beta-arrestin, luminescence, 90 min; 100% = 57 uM dopamine signal; AID 624465; 360,000 tested, 0.084% active; activation, % (no concentration beside the values); in the data active = activation above about 40%
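DiscoveRx PathHunter D2 beta-arrestin cells (2,100/well) attached overnight, then compound-stimulated 90 min at 37 C in HBSS/10 mM HEPES/0.1% Tween-20 buffer; beta-galactosidase complementation read by luminescence after 1 h at ambient temperature. Dopamine 57 uM final (EC100) as control.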
D2 PAM-1 – human D2 receptor positive allosteric modulation. P14416. potentiation, % (test concentration not listed). DiscoveRx D2 beta-arrestin cells, luminescence, 90 min; 100% = 57 uM dopamine signal. 360,000 tested, 0.23% active; in the data active = potentiation above about 50%
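PathHunter D2 cells, attached overnight at 37 deg C, received compound in DMSO plus dopamine at EC20 (50 nM final) for 90 min at 37 deg C. Beta-arrestin recruitment was read as luminescence after 1 h with detection reagent at ambient temperature.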
D2 PAM-2 – positive allosteric modulators of human D2 dopamine receptor | P14416 | HEK293 T-REx D2, calcium flux, EC20 dopamine potentiation | potentiation, % at 10 µM | 340,000 tested, 0.34% active;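 active = potentiation over 3 SD above the plate norm, cut at about 30% in these data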; also: 0% is about no effect
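Cells plated with tetracycline inducer and held overnight at 30 C; calcium dye loaded 30–90 min at room temperature; baseline taken, compound added and read 180 s; EC20 dopamine then added and read 180 s.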
Starred values were filed as active, the others as inactive.

What do the screens show for `CCn1ccc2cc(S(=O)(=O)N3CCC(C(=O)NCCc4ccccc4Cl)CC3)ccc21`?
D2 ag-1: 1; D2 PAM-2: 9

What do the screens show for `CC1(C)CC(N(Cc2cccs2)C(=O)c2ccco2)CCO1` (centres undefined)?
D2 ag-1: 1; D2 antagonist: -7; D2 ag-2: 0; D2 PAM-1: 8; D2 PAM-2: 33*

What do the screens show for `C/C(=N\NC(=O)CSCc1ccc([N+](=O)[O-])cc1)c1ccccc1O`?
D2 ag-1: 0; D2 antagonist: 77*; D2 ag-2: -4; D2 PAM-1: -42; D2 PAM-2: -27

How did COc1ccc(F)cc1C(=O)C1CCCN(Cc2cn(C)c3ccccc23)C1 (centres undefined) do in these assays?
D2 ag-1: 0; D2 antagonist: 78*; D2 ag-2: -2; D2 PAM-1: -16; D2 PAM-2: -14

Results for COc1ccc(NC(=O)CN2C(=O)c3ccccc3S2(=O)=O)cc1OC ?
D2 ag-1: 0; D2 antagonist: -14; D2 ag-2: 0; D2 PAM-1: 2; D2 PAM-2: 33*

Results for CC(C)N(C(C)C)S(=O)(=O)c1ccc(N2CCc3ccccc3C2)nc1 ?
D2 ag-1: 1; D2 antagonist: 1; D2 ag-2: -5; D2 PAM-1: 2; D2 PAM-2: -10

What do the screens show for `COCCN(CC(=O)Nc1cccc(C)c1C)C(=O)c1ccc2c(c1)OCO2`?
D2 ag-1: -1; D2 antagonist: -8; D2 ag-2: -4; D2 PAM-1: -7; D2 PAM-2: -1

Results for COc1ccc(C2CC(=O)N(CC(=O)Nc3ccc(C)c(Cl)c3)c3ccccc3S2)cc1OC (centres undefined) ?
D2 ag-1: 0; D2 PAM-2: 15

What do the screens show for `COC(=O)c1cc(NC(=O)CN(c2ccccc2OC)S(=O)(=O)c2ccccc2)ccc1Cl`?
D2 ag-1: 1; D2 antagonist: 36*; D2 ag-2: -2; D2 PAM-1: -7; D2 PAM-2: -4

What do the screens show for `Cc1nc(-c2ccc(NC(=O)CC(C)C)cc2)cs1`?
D2 ag-1: 1; D2 antagonist: 3; D2 ag-2: -6; D2 PAM-1: -5; D2 PAM-2: -1

How did O=C(c1ccco1)N1CCN(Cc2ccc(F)cc2)CC1 do in these assays?
D2 ag-1: 81*; D2 antagonist: 58*; D2 ag-2: 44*; D2 PAM-1: inconclusive; D2 PAM-2: -17

Results for CCCCc1nc(N2CCN(C(=O)c3ccco3)CC2)c(C#N)c2c1CCCC2 ?
D2 ag-1: 1; D2 antagonist: 31*; D2 ag-2: 0; D2 PAM-1: -2; D2 PAM-2: 2

How did Fc1ccc(OCCOCCN2CCCC2)cc1 do in these assays?
D2 ag-2: 3; D2 PAM-1: -5

What do the screens show for `O=C(N/N=C/c1cccc(Br)c1)C1CC(=O)N(c2ccccc2)C1` (centres undefined)?
D2 ag-1: 0; D2 antagonist: 35*; D2 ag-2: 0; D2 PAM-1: -8; D2 PAM-2: -17

What do the screens show for `O=C(Nc1ccno1)Nc1ccc(Cl)cc1Cl`?
D2 ag-1: 0; D2 antagonist: -3; D2 ag-2: inconclusive; D2 PAM-1: 62*; D2 PAM-2: 5

Results for COc1cc(OC)cc(N2CCN(S(=O)(=O)c3ccc(-n4cnnn4)cc3)CC2)c1 ?
D2 ag-1: 0; D2 antagonist: 46*; D2 ag-2: -5; D2 PAM-1: -1; D2 PAM-2: 19

Results for CCCS(=O)(=O)NC(=O)C1(C)CCN(C(=O)c2ccc3ccccc3c2)C1 (centres undefined) ?
D2 ag-2: -5; D2 PAM-1: -1

How did C=CCc1ccc(OCCOCCN(C)C)c(OC)c1 do in these assays?
D2 ag-1: 0; D2 antagonist: 5; D2 ag-2: 0; D2 PAM-1: -26; D2 PAM-2: 31*

Results for CCCCN1C(N)=NC[C@@H]1Cc1ccc(O)cc1 ?
D2 ag-1: 0; D2 antagonist: -13; D2 ag-2: 0; D2 PAM-1: -5; D2 PAM-2: 8

Results for COc1cccc2cc(C(C)N(CCCN3CCOCC3)C(=S)Nc3ccc(C)c(C)c3)oc12 (centres undefined) ?
D2 ag-1: -3; D2 antagonist: -9; D2 ag-2: -5; D2 PAM-1: -26; D2 PAM-2: -14

What do the screens show for `CCc1cc(C(=O)N2CCN(S(=O)(=O)c3ccc(Cl)cc3)CC2)sc1C`?
D2 ag-1: 0; D2 antagonist: 39*; D2 ag-2: -2; D2 PAM-1: -8; D2 PAM-2: -19

Results for CC(NC(=O)c1sc2ncccc2c1-n1cccc1)c1ccccc1 (centres undefined) ?
D2 ag-1: 0; D2 PAM-2: -2

Results for O=C(CN1CCCCC1)Nc1ccc(S(=O)(=O)N2CCCCCC2)cc1 ?
D2 ag-1: -1; D2 antagonist: -10; D2 ag-2: -2; D2 PAM-1: -12; D2 PAM-2: -5

What do the screens show for `COc1ccc(S(=O)(=O)N2CCN(c3ccccc3OC)CC2)cc1-c1noc(C)n1`?
D2 ag-1: -1; D2 PAM-2: 17

What do the screens show for `Cc1ccc(C2=NC(c3ccc(F)cc3)=Nc3ccc(C)cc3N2)cc1`?
D2 ag-1: 2; D2 PAM-2: 3

Results for O=S(=O)(c1ccc(SCCO)nc1)N1CCCC1 ?
D2 ag-1: 1; D2 antagonist: 3; D2 ag-2: 0; D2 PAM-1: 11; D2 PAM-2: 49*

Results for O=C(NCC1CCCO1)C(=O)NCC(c1ccco1)N1CCN(c2ccccc2)CC1 (centres undefined) ?
D2 ag-1: 35*; D2 antagonist: 20; D2 ag-2: 14; D2 PAM-1: -8; D2 PAM-2: -6

How did CCN(CC)S(=O)(=O)c1ccc(NC=C(C#N)C#N)cc1 do in these assays?
D2 ag-1: 0; D2 antagonist: 74*; D2 ag-2: 3; D2 PAM-1: -2; D2 PAM-2: -2

What do the screens show for `Cc1c(C)n(Cc2ccc(F)cc2)c2ccc(C(=O)N3CCN(c4ccc(F)cc4)CC3)cc12`?
D2 PAM-2: -3

Results for COc1ccc(-c2c(C)[nH]n3c(=O)c(Cc4ccccc4)c(C)nc23)cc1 ?
D2 ag-1: 1; D2 antagonist: 31*; D2 ag-2: -3; D2 PAM-1: -40; D2 PAM-2: -24

What do the screens show for `C/C=C(/C)C(=O)OC1CC(C)(C)C[C@H]2C3=CC[C@@H]4[C@@]5(C)CCC(O[C@@H]6O[C@@H](C(=O)O)[C@@H](O)C(O[C@@H]7OC[C@H](O)[C@@H](O)[C@@H]7O[C@@H]7OC(CO)C(O)[C@@H](O)[C@@H]7O)C6O[C@@H]6OC(CO)C(O)C(O)C6O)[C@@](C)(CO)[C@@H]5CC[C@]4(C)[C@]3(C)CC(O)[C@@]12CO` (some centres undefined)?
D2 ag-2: 13; D2 PAM-1: -21

What do the screens show for `O=C(CCN1C(=O)CSc2ccccc21)Nc1ccc(C(F)(F)F)cc1`?
D2 ag-1: 1; D2 antagonist: 88*; D2 ag-2: 3; D2 PAM-1: -6; D2 PAM-2: -14
